Screening data as filed in PubChem BioAssay.
Sampled rows, rich in hits. Any-hit rate of the full collection: about 9.2%.
ELG1 DNA repair = blocks ELG1-dependent DNA repair in HEK293T cells; HEK293T ELG1-luciferase reporter, luminescence, 16 h; DNA damage induced by 5-fluorouridine; Potency, µM (doses to about 46.1 µM), hits mostly inhibitors; 2.3% of 330,000 active; AID 504467; further: nearly all actives have a fitted effect of over 55% in size
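Step one: seed 2,000 cells per well. Step two: pin-transfer compound or DMSO alongside 5-fluorouridine. Step three: incubate 16 hr, 37 °C, 5% CO2. Step four: add ONE-Glo, wait 30 min, read luminescence.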
ELG1 genotox = inducers of genotoxicity in HEK293T ELG1-luciferase cells | 1.3% of 330,000 active | AID 504466 | Potency, µM (highest dose often 46 µM), usual class: activators | HEK293T ELG1-luciferase reporter, luminescence, 16 h; further: nearly all actives have a fitted effect of over 60% in size
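Step 1: seed 2,000 HEK293T ELG1-luciferase cells per well. Step 2: add compound or DMSO, incubate 16 hr at 37 °C. Step 3: ONE-Glo, 30 min at room temperature, read luminescence.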
SMN2 splice enh = enhancers of SMN2 splice variant expression | AID 1458 | HEK293 SMN2-luciferase splicing reporter, luminescence, 30-36 h | Potency, µM (highest dose often 46.1 µM), actives largely listed as activators | 2.8% of 210,000 active; further: nearly all actives have a fitted effect of over 55% in size
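HEK293 cells carry an SMN2 […]–luciferase reporter in which exon 7 inclusion puts luciferase in frame. Cells were plated 10-12 h before compound addition, then incubated 30-36 h at 37C. ONE-Glo luminescence was read; sodium butyrate at 4.5 mM final served as control.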
FLuc counter = inhibits or activates purified firefly luciferase, miR-21 counter-screen; purified FLuc, Km substrates, luminescence inhibition; Potency, µM (series often up to 57.5 µM), usual class: inhibitors; 6.9% of 360,000 active; further: nearly all actives have a fitted effect of over 55% in size
Target sequence (P08659 whole entry, looked up): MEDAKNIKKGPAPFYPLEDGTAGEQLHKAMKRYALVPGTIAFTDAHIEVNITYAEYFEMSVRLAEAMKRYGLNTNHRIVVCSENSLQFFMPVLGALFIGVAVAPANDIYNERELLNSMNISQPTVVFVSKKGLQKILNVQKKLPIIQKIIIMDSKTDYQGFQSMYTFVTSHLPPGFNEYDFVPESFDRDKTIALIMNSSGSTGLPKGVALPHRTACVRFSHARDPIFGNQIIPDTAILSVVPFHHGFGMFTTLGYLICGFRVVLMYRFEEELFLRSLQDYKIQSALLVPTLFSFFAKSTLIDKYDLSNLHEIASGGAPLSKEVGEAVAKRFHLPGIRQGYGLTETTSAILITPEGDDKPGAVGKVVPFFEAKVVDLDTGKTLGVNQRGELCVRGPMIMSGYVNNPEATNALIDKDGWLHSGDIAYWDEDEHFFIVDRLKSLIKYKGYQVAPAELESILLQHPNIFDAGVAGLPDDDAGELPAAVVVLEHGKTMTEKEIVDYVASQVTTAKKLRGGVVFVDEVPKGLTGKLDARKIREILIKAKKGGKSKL
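Biochemical qHTS of compounds, final roughly 60 µM downward over six points, against 10 nM purified firefly luciferase using Km concentrations of substrates (10 uM D-luciferin, 10 uM ATP) in Tris acetate pH 7.5 buffer; luminescence output.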
Rab9 promoter act = activates the Rab9 promoter | Huh7 Rab9 promoter-luciferase reporter, luminescence, 24 h | 2.8% of 320,000 active | Potency, µM (titrated, usually from 9.22 µM), most hits filed as activators; further: nearly all actives have a fitted effect of over 60% in size
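Luminescence from Amplite-detected luciferase (10 minutes, ambient) reports Rab9 promoter activation. Before that, stable Rab9-luciferase Huh7 cells (1500/well, reduced-serum OP-MEM I plus 10% FBS) were exposed to compound for 24 hours at 37C.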
NPC1 prom act = NPC1 promoter activation; AID 485313; Huh7 NPC1 promoter luciferase reporter, 24 h; 2.4% of 320,000 active; Potency, µM (doses to about 9.22 µM), hits mostly activators; further: nearly all actives have a fitted effect of over 60% in size
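Stable NPC1-promoter luciferase Huh7 line; cpd (DMSO) 24 h, 37 °C, 5% CO2; Amplite luciferase reagent 10 min RT; luminescence readout. qHTS format.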
A number is an active result; - = inactive; ? = inconclusive; . = no result given; [ ] = dose if it differs, or a comment. The call rests on the fitted dose curve; in most records, active means well fitted curve in the direction sought with a large enough effect; inconclusive means small, poorly fitted or top-dose-only effect, or another doubt; inactive means no such curve, though single readings can be large; an effect the other way counts as inactive or inconclusive.

SMILES	ELG1 DNA repair	ELG1 genotox	SMN2 splice enh	FLuc counter	Rab9 promoter act	NPC1 prom act
COc1ccc(OC)c(-c2csc(NC(=O)c3ccc(OCC4CCCO4)cc3)n2)c1 (stereo not given)	6.5µM	-	-	1.5µM	-	-
O=C(Nc1ccc2c(c1)CCC2)c1cccs1	?	?	.	6.7µM	1.6µM	2µM
COc1ccc(-c2cc(C(=O)OCC(=O)N3CCOCC3)c3ccccc3n2)cc1	21µM	-	.	.	.	.
Cc1ccc(CNC(=O)CSc2cc(C)[nH]c(=O)n2)cc1	.	.	.	-	.	.
CC(=O)Oc1ccc(-c2csc(Nc3ccc(S(N)(=O)=O)cc3)n2)cc1	-	-	.	-	-	-
Cc1ccc(-n2nnc3c(SCC(=O)NCc4ccco4)ncnc32)cc1	-	-	-	13.5µM	-	-
O=C(Nc1nnc(COc2ccc(Cl)cc2)s1)c1ccco1	-	-	.	?	-	-
COc1ccccc1C(=O)Nc1nc(-c2ccc3c(c2)OCCO3)cs1	-	-	-	?	-	-
COc1cccc(Nc2nc(N)nc(CCl)n2)c1	?	-	.	21.3µM	-	-
O=C(NCc1cccs1)c1cc(-c2cccc(Cl)c2)on1	?	?	-	-	?	-
COc1ccc(Cl)cc1NC(=O)c1cc(-c2cc(C)ccc2O)n[nH]1	-	-	.	-	-	-
O=C(CCCc1ccccc1)Nc1cccc([N+](=O)[O-])c1	?	?	.	?	?	3.55µM
O=C(Nc1ccc(Cl)cn1)C1CC1	-	-	-	-	-	-
Cc1ccc(C2CCN(C(=O)Nc3ccccc3)C2)cc1 (stereo not given)	?	?	?	12µM	4µM	4.5µM
COCC(=O)Nc1nc2ccc(C)cc2s1	?	2.06µM	10µM	9.53µM	1.12µM	2.51µM
CC(=O)N1CCC2(CCN(Cc3cc(C(F)(F)F)cc(C(F)(F)F)c3)CC2)CC1	.	.	-	.	.	.
CCCC(=O)Nc1cccc(-c2nc3ccccc3o2)c1	-	-	-	?	-	-
Cc1ccc(C(=O)Nc2c(-c3ccccc3)nc3ccccn23)cc1	.	.	-	-	.	.
C=CCN(c1ccc(C(=O)Nc2cccc([N+](=O)[O-])c2)cc1)S(C)(=O)=O	?	-	.	-	-	-
COCCCNC(=O)c1sc2nc(C)c(C(=O)Nc3ccc(C)cc3C)c(-c3ccc(Br)cc3)c2c1N	.	.	-	-	.	.
CC(=O)c1ccc(N2CCN(C(=O)NCc3noc4ccc(C)cc34)CC2)cc1	.	.	.	-	.	.
COc1ccc(-c2cc(C(=O)N3CCC3)c3ccccc3n2)cc1OC	?	-	.	-	-	-
COc1ccc(S(=O)(=O)N2CCCCCC2)cc1NC(=O)CCCOc1ccccc1	-	-	.	-	-	-
CCc1ccc2c(c1)C1(NN=C(c3ccc(C)cc3)S1)C(=O)N2 (stereo not given)	?	?	-	27µM	-	-
c1ccc(C2=NNC(=NCc3ccc4c(c3)OCO4)SC2)cc1	?	-	.	27µM	?	?
SMILES	ELG1 DNA repair	ELG1 genotox	SMN2 splice enh	FLuc counter	Rab9 promoter act	NPC1 prom act
O=C(CCN1C(=O)/C(=C/c2ccccc2Cl)SC1=S)N1CCCC1	?	-	.	26.9µM	-	-
N#Cc1ccc(-c2nc3cc(Cl)ccc3c(=O)n2O)cc1	12µM	-	.	-	-	-
Cn1cnnc1SCC(=O)Nc1ccccc1	-	-	-	-	-	-
NC(=O)c1oc2ccccc2c1NC(=O)c1ccc([N+](=O)[O-])o1	?	-	.	-	-	-
COc1ccccc1CNc1ncnc2c1cnn2-c1ccc(C)cc1	.	.	.	17µM	.	.
CCCc1cc(=O)oc2cc(C)cc(OCC(=O)NCCN3CCOCC3)c12	-	-	.	-	-	-
Cc1cc(/C=C2/C(=O)NN(c3ccccc3)C2=O)c(C)n1-c1ccc(O)cc1	?	?	-	0.15µM	2.5µM	?
COc1ccc(OCC(=O)Nc2cccc(-c3nc4ccccc4[nH]3)c2)cc1	?	-	?	9.5µM	-	?
COC(=O)c1c(NC(=O)c2nc(SC)ncc2Cl)sc2c1CCCC2	.	.	-	-	.	.
COc1ccc(NC(=S)N2CCN(C(=O)C3CCCO3)CC2)cc1 (stereo not given)	-	-	.	-	-	-
